Reference: PubChem BioAssay (NCATS)
Records with an inconclusive call do not appear. Where a call stands in place of a potency, no number is given. The source made the active and inactive calls. Calls come from the whole dose curve; as a rule, active = well fitted inhibition curve with a large enough effect; inconclusive = small, poorly fitted or top-dose-only effect; inactive = flat fitted curve, though single readings scatter.

molecular target: Voltage-gated inwardly rectifying potassium channel KCNH2 (Homo sapiens) (UniProt Q12809); assay: qHTS Assay for Small Molecule Inhibitors of the Human hERG Channel Activity (AID 588834); settings: U2OS BacMam hERG, FluxOR thallium flux fluorescence; series mostly up to 92.2 µM;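 note: lower thallium flux fluorescence means stronger hERG block; nearly all actives have a fitted effect of over 50% in size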
Description: NIH Chemical Genomics Center [NCGC]
National Institutes of Environmental Health Sciences [NIEHS]
National Toxicology Program [NTP]
We have developed a 1536-well cell-based assay for quantitative high throughput screening (qHTS) to determine in vitro hERG channel blockage as a measure of cardio toxicity with small molecules. This particular assay uses the U2OS cell line which is derived from human osteosarcoma.
NCGC Assay Protocol Summary:
HERG assay (FluxORTM thallium flux assay) was initially developed by Invitrogen/Molecular Probes, and then miniaturized into 1536-well plate in a homogeneous format by NCGC. This assay measures the activity of potassium channel using thallium dye (FluxOR) flux as surrogate measurement for potassium into the cells with a FDSS-7000 kinetic plate reader (Hamamatsu Corp., Hamamatsu City, Japan). The hERG ion channel is transduced into mammalian cells (U2OS) using a baculovirus (Bacmam) construct harboring the hERG K+ ion channel. So far we screened LOPAC1280 library (Sigma), the NTP collection of 1408 compounds, and the NCGC Pharmaceutical Collection (NPC), in which many well defined HERG blockers are present. The rank order potencies of many of these compounds are similar to that of other HERG assays (membrane potential, Rb+ flux, patch clamp, etc). This quick and homogeneous assay is also found to be sensitive, specific, and robust.
Using the FluxORTM thallium flux assay, the activity of potassium channel using thallium dye (FluxOR) flux as surrogate measurement for potassium into the cells was measured in the U2OS cell line transduced with hERG K+ ion channel using a baculovirus (Bacmam) using Opti-MEM medium (Invitrogen) containing 2% fetal calf serum (FCS, HyCone) following loading buffer addition, compound treatment for around 10 minutes and finally adding stimulation buffer. The assay was performed in black clear Kalypsys 1536-well plates. In the screen, Astemizole was used as positive controls. Library compounds were measured for their ability to cause hERG channel blockage in the cell line, as reflected by a decrease in fluorescence intensity, in a concentration-dependent manner. […] AC50 values were determined from concentration-response data modeled with the standard Hill equation.
qHTS protocol for hERG-U2OS cellular assay
[Step] [Parameter] [Value] [Description]
1. Day 1: Replace medium in 70-80% confluent T225 flask with 2.5 mL of hERG-BacMam virus plus 12.5 mL of phosphate buffered saline (PBS) (corresponding roughly to a multiplicity of infection ratio of 100 virus particles/cell)
2. Incubation: 4 hrs @ room Temperature in Dark
3. Reagent; Remove virus; wash once with 25 ml DPBS
4. Reagent; 35 ml culture medium
5. Incubation; 37 °C overnight
6. Day2: Reagent; 3 uL; 2000 U2OS cells/well
7. Time; 4 hr; 37 °C incubation
8. Loading buffer; 1 uL; 0.7X;
9. Incubation: 1hr @ RT in Dark.
12. Time; 10min; 37 °C incubation
13. Read fluorescence Intensity on FDSS for 10 Sec with 1 sec interval
14. Reagent; 1 uL; stimulation buffer
15. Read fluorescence Intensity on FDSS for 2 min with 1 sec interval
16. Detection; Fluorescence Intensity; FDSS
Potency is the fitted concentration of half-maximal effect.

Sequence of Voltage-gated inwardly rectifying potassium channel KCNH2 (Homo sapiens) (Q12809 whole entry, looked up): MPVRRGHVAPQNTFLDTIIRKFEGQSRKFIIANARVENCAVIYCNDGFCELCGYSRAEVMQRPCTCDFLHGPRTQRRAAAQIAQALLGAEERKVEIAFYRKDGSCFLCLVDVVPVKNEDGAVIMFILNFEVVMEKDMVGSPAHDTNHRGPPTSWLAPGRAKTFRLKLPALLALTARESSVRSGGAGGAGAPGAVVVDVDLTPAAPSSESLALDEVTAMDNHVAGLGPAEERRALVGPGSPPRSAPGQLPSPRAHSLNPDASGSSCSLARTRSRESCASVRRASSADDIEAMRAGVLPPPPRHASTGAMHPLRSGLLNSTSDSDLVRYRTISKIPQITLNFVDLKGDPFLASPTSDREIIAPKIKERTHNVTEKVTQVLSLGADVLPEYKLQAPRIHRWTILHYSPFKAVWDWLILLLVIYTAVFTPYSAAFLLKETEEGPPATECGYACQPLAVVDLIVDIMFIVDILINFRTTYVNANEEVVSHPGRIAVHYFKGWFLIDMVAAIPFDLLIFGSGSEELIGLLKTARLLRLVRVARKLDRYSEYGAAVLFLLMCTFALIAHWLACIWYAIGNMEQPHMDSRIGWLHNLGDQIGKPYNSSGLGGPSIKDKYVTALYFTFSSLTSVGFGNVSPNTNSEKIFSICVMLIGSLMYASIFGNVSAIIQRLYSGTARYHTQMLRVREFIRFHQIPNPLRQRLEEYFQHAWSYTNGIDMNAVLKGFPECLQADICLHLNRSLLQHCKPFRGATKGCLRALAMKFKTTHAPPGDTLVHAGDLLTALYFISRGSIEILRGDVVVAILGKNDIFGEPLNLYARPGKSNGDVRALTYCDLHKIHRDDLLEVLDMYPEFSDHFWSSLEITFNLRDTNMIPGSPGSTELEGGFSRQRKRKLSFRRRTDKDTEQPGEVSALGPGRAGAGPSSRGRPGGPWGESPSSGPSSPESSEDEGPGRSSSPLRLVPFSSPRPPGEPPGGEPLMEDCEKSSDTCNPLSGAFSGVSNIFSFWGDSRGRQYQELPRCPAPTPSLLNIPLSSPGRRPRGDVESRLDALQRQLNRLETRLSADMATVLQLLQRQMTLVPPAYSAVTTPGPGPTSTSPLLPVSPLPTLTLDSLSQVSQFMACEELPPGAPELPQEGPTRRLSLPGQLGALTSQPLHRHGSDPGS

| SMILES | Potency |
| --- | --- |
| Cl/C=C/Cl | inactive |
| CC(C)CC(C)N (stereo not given) | inactive |
| CCCCOCC1CO1 (stereo not given) | inactive |
| OCCBr | inactive |
| CN(C)c1ccc(N(C)C)cc1 | inactive |
| ClCC(Br)CBr (stereo not given) | inactive |
| CC(C)(C)C(O)(CCc1ccc(Cl)cc1)Cn1cncn1 (stereo not given) | 20 µM (active) |
| CC(C)C#N | inactive |
| Oc1cc(Cl)ccc1Cl | inactive |
| CCOP(=O)(OCC)OCC | inactive |
| CCC#N | inactive |
| Nc1c(Cl)cc([N+](=O)[O-])cc1Cl | inactive |
| CC1CC(=O)O1 (stereo not given) | inactive |
| CCNCC | inactive |
| BrCC(Br)(Br)Br | inactive |
| O=[N+]([O-])c1cc(Cl)c(Cl)c(Cl)c1 | inactive |
| CC(C)OS(C)(=O)=O | inactive |
| CC(Cl)CCl (stereo not given) | inactive |
| Cc1cnc[nH]1 | inactive |
| ClCCBr | inactive |

| SMILES | Potency |
| --- | --- |
| CC(C#N)CCC#N (stereo not given) | inactive |
| c1ccoc1 | inactive |
| O=[N+]([O-])c1ccc2c3c(cccc13)CC2 | inactive |
| CCBr | inactive |
| CN(C)c1ccc(N)cc1 | 35.5 µM (active) |
| CCOC(=O)CC(SP(=O)(OC)OC)C(=O)OCC (stereo not given) | inactive |
| Clc1ccc(Cl)c(Cl)c1 | inactive |
| O=C(O)CBr | inactive |
| CC(C)(OOC(C)(C)c1ccccc1)c1ccccc1 | 15.8 µM (active) |
| CC(=O)NNc1ccccc1 | inactive |
| Nc1ncc([N+](=O)[O-])s1 | inactive |
| C=C(Cl)CCl | inactive |
| Clc1cccc(Cl)c1 | inactive |
| COc1cc(-c2ccc(N)c(OC)c2)ccc1N | inactive |
| OCC(Cl)CCl (stereo not given) | inactive |
| Cc1ccccc1[N+](=O)[O-] | inactive |
| C=CCc1cc(OC)c2c(c1)OCO2 | inactive |
| Cc1ccc(N)c(N)c1 | inactive |
| COC(=O)Nc1nc2ccccc2[nH]1 | inactive |
| [O-][Cl+2]([O-])O | inactive |
